PubChem BioAssay
The source made the active and inactive calls. The rule behind the calls is not given here.

Each compound was assayed against Pantothenate synthetase (Mycobacterium tuberculosis (strain ATCC 25618 / H37Rv)) (UniProt P9WIL5) (assay: Recombinant Mtb pantothenate synthetase (PanC) inhibitors, coupled enzyme, confirmatory (AID 375;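 note: 0% = full reaction with vehicle and 100% = no enzyme background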)). Settings: coupled enzyme assay; at 10 µM, active compounds read high.
Sequence of Pantothenate synthetase (Mycobacterium tuberculosis (strain ATCC 25618 / H37Rv)) (P9WIL5 whole entry, looked up): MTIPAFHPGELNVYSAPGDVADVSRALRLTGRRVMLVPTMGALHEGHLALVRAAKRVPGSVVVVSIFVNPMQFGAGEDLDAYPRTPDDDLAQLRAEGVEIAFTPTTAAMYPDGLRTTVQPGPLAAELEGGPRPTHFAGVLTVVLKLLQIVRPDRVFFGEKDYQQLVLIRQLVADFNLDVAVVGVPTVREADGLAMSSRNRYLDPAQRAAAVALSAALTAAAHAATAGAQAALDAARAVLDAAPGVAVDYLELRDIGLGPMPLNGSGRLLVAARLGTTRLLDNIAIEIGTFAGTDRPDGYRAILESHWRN
For `CCOC(=O)C1=C(C)N(C)C(=O)NC1c1cccc(O)c1` (stereo not drawn), the inhibition was 0% (inactive).
In the case of `Cc1ccc2nc(NC(=O)C3CCCN(S(=O)(=O)c4cnc[nH]4)C3)sc2c1` (stereo not drawn), the inhibition is reported as 1% (inactive).
For `COc1ncnc2c1N=C1CC(C)(C)CC(N)=C1S2`, the inhibition was 0% (inactive).
`CCCNC(=O)NS(=O)(=O)c1ccc(Cl)cc1` was tested, and the inhibition was 5% (inactive).
For `Cc1cccc(Nc2nc(N)nc(CN3CCC(C(N)=O)CC3)n2)c1C`, the inhibition was 0% (inactive).
With `COc1ccccc1NC(=O)C1CC(=O)N(c2ccc(F)cc2)C1` (stereo not drawn) the inhibition was 0% (inactive).
`COc1ccccc1-n1c(C)nnc1SCC(=O)Nc1cccc(C(C)=O)c1` was tested, and the inhibition was 0% (inactive).
With `CC(CN(C)Cc1ccccc1)OC(=O)c1ccc2c(c1)OCCO2` (stereo not drawn) the inhibition was 0% (inactive).
With `CCCS(=O)(=O)N1CCN(C(=O)c2cccs2)CC1` the inhibition was 0% (inactive).
In the case of `COc1ccc(C(=O)Nc2ccc(C)cn2)c(OC)c1`, the inhibition is reported as 0% (inactive).
With `Cc1ccc(C)c(N2CCN(Cc3nnnn3C3CCCCC3)CC2)c1` the inhibition was 1% (inactive).
For `CN(C(=O)c1ccccn1)c1nnc(-c2cccnc2)s1`, the inhibition was 6% (inactive).
In the case of `COC(=O)CN(c1ccc(F)cc1)S(=O)(=O)c1ccccc1`, the inhibition is reported as 0% (inactive).
`CCOC(=O)CSc1nc2sc(C)c(C)c2c(=O)n1C` was tested, and the inhibition was 0% (inactive).
With `CC(C)C[C@H](NC(=O)Nc1cccc(C(F)(F)F)c1)C(=O)O` the inhibition was 0% (inactive).
`Cc1cc(NC(=O)c2ccccc2)ncc1NC(=O)c1ccco1` was tested, and the inhibition was 0% (inactive).
In the case of `C=CCNC(=O)CSc1ccc(Cl)cc1`, the inhibition is reported as 0% (inactive).
`Cc1cnn(C(=S)NCc2ccco2)c1` was tested, and the inhibition was 0% (inactive).
